Compound activity as filed in PubChem BioAssay.
TTR transcr act = activators of transthyretin transcription; SH-SY5Y TTR promoter Gaussia luciferase, luminescence; 100% = recombinant luciferase protein wells; activation, % at 16.7 µM; 1.3% of 92,000 active; AID 1117267;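 active means activation above the mean of all tested compounds plus 3 SD, cut at about 9.5% in these data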;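 further: cells exposed to compounds for one day before reading; 0% = median of all test compound wells on the plate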
TTR inh HuH7 = decreases TTR transcription in HuH7 cells in activator counter-screen. shares compounds with TTR transcr act. HuH7 TTR promoter-Gaussia luciferase reporter, luminescence. inhibition, % at 16.7 µM. 4% of 1,100 active;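 active means average inhibition above the solvent-only control wells' mean plus 3 SD, cut at about 15% in these data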;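 further: 0% = cells with DMSO only and 100% = cells with inhibitor control FD; inhibitors lower well luminescence so higher value means more inhibition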
TTR up confirm = human TTR transcription activation, confirmation; shares compounds with TTR transcr act; SHSY5Y TTR promoter Gaussia luciferase, luminescence; 100% = purified Lucia enzyme wells, no cells; AID 1117280; 1,100 tested, under 10 active; activation, % at 16.7 µM;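 active means mean activation above a set limit taken from the earlier primary screen, cut at about 11% in these data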;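 further: 0% = DMSO-treated cells and 100% = recombinant Lucia luciferase without cells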
Active calls of the source: *. Many of the other results were omitted from the sample, so hits are more common in it than they were.

SMILES | TTR transcr act | others
COc1ccc(/C=C(\C#N)C(=O)OCCNC(=O)c2ccncc2)cc1 | 6.2
CCCNC(=O)N1C[C@H](O)COC[C@@H]2O[C@@H](CC(=O)NCCCN3CCOCC3)CC[C@H]21 | 0.4
CC(C)c1ccccc1NC(=O)C1CCCN(C(=O)c2ccc(Cl)cc2)C1 (centres undefined) | 0.0
Cc1ccc([C@H]2C[C@@H](O)[C@H](n3cc(-c4ccc(F)cc4)nn3)CN2C(=O)c2cccs2)cc1 | 10.6* | TTR inh HuH7=14.6*;TTR up confirm=-0.2
COc1n[nH]c(C(=O)Nc2cc(F)ccc2C)c1[N+](=O)[O-] | 10.4* | TTR inh HuH7=-15.3;TTR up confirm=-1.0
COc1ccc(C(C(=O)NC(C)(C)C)N(C(=O)CNC(=O)c2cccs2)c2cccnc2)cc1OC (centres undefined) | 3.6
Cc1ccccc1NS(=O)(=O)c1ccc(C(=O)N(C)CC(=O)Nc2ccccc2Br)cc1 | 9.4
Cc1ccc(CNC(=O)COC(=O)[C@@H]2CC(O)CN2S(=O)(=O)c2ccc3c(c2)OCCO3)cc1 (some centres undefined) | 3.5
COC(=O)[C@@]12C[C@@H](CC(=O)NCc3cccs3)C(=O)N(Cc3ccco3)C1=CCC(C)(C)C2 | 1.5
COc1cccc(-c2csc(NC(=O)Nc3ccccc3)n2)c1 | -4.6
Cc1ccc(NC(=O)CSC2=NN3CCCC(=O)N=C3S2)c(C)c1 | -0.4
Cc1cc(C(=O)NNC(=O)Nc2ccc(Cl)cc2)no1 | -0.3
CN1[C@@H](COCc2ccccc2)C=CS1(=O)=O | -0.3
CCCC1CCC2(CC1)CCC2OC(=O)Nc1cccc(Cl)c1 (centres undefined) | 2.4
CCCCn1nnnc1C1(C)CCC(=O)N1Cc1cc(OC)ccc1OC (centres undefined) | 1.5
COC(=O)C[C@@H]1CC[C@@H]2[C@@H](COc3ccc(NC(C)=O)cc3C(=O)N2C)O1 | 0.6
Cc1ccnc2nc(C(=O)OCC(=O)NCCc3ccc(Cl)cc3)nn12 | 1.1
CC(C)CCNC(=O)CSc1nc2c(c(=O)[nH]1)CCC2 | 2.3
COc1cccc(-c2csc(NC(=O)C3CC3)n2)c1 | 10.9* | TTR inh HuH7=32.9*;TTR up confirm=-1.2
S=C(NC1CCCCC1)NC1CC2C=CC1C2 (centres undefined) | 7.3
CC(OC(=O)C1CCN(S(=O)(=O)c2ccc(Cl)cc2)CC1)C(=O)NC1CCCCC1C (centres undefined) | 0.0
Cc1ccccc1NC(=O)CCCCCN1C(=O)[C@@H]2Cc3ccccc3CN2C1=O | -1.3
COc1cc(C2NC(=O)NC(C)=C2C(=O)OCC2CCCCC2)cc(Cl)c1O (centres undefined) | 0.1
Cc1c(C(=O)Nc2ccc(-c3nnc4n3CCCCC4)cc2)oc2c1ccc1ccccc12 | -2.0
O=C(Nc1cccc(S(=O)(=O)N2CCOCC2)c1)c1ccc(N2CCCC2=O)cc1 | -2.3
SMILES | TTR transcr act | others
C=CCN1C(=O)c2ccc(C(=O)N(CC)CC(=O)Nc3ccc(OC)cc3)cc2C1=O | 0.7
COc1ccc(OCC(=O)Nc2ccc(S(=O)(=O)N3CCCCC3)cc2)cc1 | -0.7
Cc1cc(NC(=O)CSCC(=O)OCc2nnc(-c3ccc(F)cc3)o2)no1 | -0.8
C#CCOCCOCCOCCNc1nc(N2CCN(C(=O)[C@H]([C@@H](C)O)n3cc(CCCCN)nn3)CC2)nc(N2CCN(C(=O)[C@H]([C@@H](C)CC)n3cc(CCCN=C(N)N)nn3)CC2)n1 | 7.3
Cn1cnnc1SCC(=O)Nc1ccc(Cl)cc1 | 12.6* | TTR inh HuH7=-10.5;TTR up confirm=0.4
Cc1cccc(N2CCN(S(=O)(=O)c3ccc4c(c3)CCN4C(=O)CCC(=O)O)CC2)c1C | 1.4
O=C(CSc1nc2ccccc2o1)NCC1CCCO1 (centres undefined) | -0.2
COCc1[nH][nH]c(=O)c1/C=N/N1CCOCC1 | -1.2
O=C1CCCC2=C1CC(C(=O)OCc1ccccc1)C(=O)N2Cc1ccccc1 (centres undefined) | -1.3
CCc1cccc(NC(=O)c2cccc(S(=O)(=O)N3CCN(C)CC3)c2)c1 | 0.5
CCOc1ccccc1-c1nnc(SCC(=O)Nc2ccccc2)o1 | -2.4
Cc1cc(C)n(CCCC(=O)O)n1 | -1.6
Cc1c(/C=N/NC(=O)C(NC(=O)c2ccc3c(c2)OCO3)C(C)C)c2ccccc2n1C (centres undefined) | 0.0
O=C(O)CCN1C(=O)/C(=C/c2ccc(F)cc2F)SC1=S | -0.5
CCCCNC(=O)N1CCN(c2ccccc2OCC)CC1 | -0.9
Cn1nnnc1NCc1cccc(Cl)c1 | -0.3
O=C(C1CCCCC1)N1CCN=C1SCc1cccc([N+](=O)[O-])c1 | 0.2
CCCCCCCNC(=O)C1(CC2CC(c3cccc(Br)c3)=NO2)CCN(C(=O)c2ccccc2)CC1 (centres undefined) | 16.8* | TTR inh HuH7=7.6;TTR up confirm=-0.1
CCN1CCC(NC(=O)Nc2cccc(C(F)(F)F)c2)CC1 | 19.5* | TTR inh HuH7=-14.2;TTR up confirm=0.1
Cc1ccc(-n2ccc(=O)c(C(=O)Nc3ccc(S(=O)(=O)Nc4nccs4)cc3)n2)cc1 | 1.1
COc1ccc(-c2nnc(SCC(=O)NCc3cccs3)n2C(C)C)cc1 | 11.4* | TTR inh HuH7=-10.2;TTR up confirm=1.7
CCc1ccccc1NC(=O)[C@@H]1CCCN1S(=O)(=O)c1cccc2cccnc12 | 0.9
COC(=O)CC1=C(C(=O)OC)[C@@H](c2ccccc2[N+](=O)[O-])C(C#N)=C(N)O1 | -0.7
CCCOc1ccc(C2C(C(=O)/C=C/c3ccco3)=C(O)C(=O)N2CCN2CCOCC2)cc1OC (centres undefined) | -1.4
CCOC(=O)C1CCN(C(=O)c2ccccc2CCc2ccccc2)CC1 | 2.5
SMILES | TTR transcr act | others
O=C(OCc1cn(Cc2cccc(F)c2F)nn1)N1CCOCC1 | -1.9
COc1cc(OC)c2ccc(=O)oc2c1C(CC(=O)N1CCOCC1)c1ccc2c(c1)OCO2 (centres undefined) | 14.4* | TTR inh HuH7=-0.1;TTR up confirm=-1.2
O=S(=O)(NCc1cccs1)NCc1ccccc1F | 4.2
O=C1c2ccccc2C(O)N1c1ccccc1 (centres undefined) | -0.5
COc1cccc(CNC(=O)c2nnn(CC(=O)Nc3cccc(C)c3)c2N)c1 | -0.3
COc1ccc(CNC(=O)C2(CC3CC(c4ccccc4)=NO3)CCN(C(=O)CCCCCBr)CC2)cc1 (centres undefined) | 1.2
CCC(C(=O)NC1CCCC1)n1c(-c2ccccn2)nc2ccccc21 (centres undefined) | -1.6
CCN1C(=O)[C@@H]2[C@@H](c3ccc(-c4ccc(C(C)=O)cc4)cc3)N3CCCC[C@@]3(C(=O)OC)[C@@H]2C1=O | 12.2* | TTR inh HuH7=1.5;TTR up confirm=-0.6
C#CCOCCOCCOCCNc1nc(N2CCN(C(=O)[C@H](CO)n3cc([C@@H](N)C(C)C)nn3)CC2)nc(N2CCN(C(=O)[C@H](CCCCN)n3cc([C@@H](N)[C@H](C)CC)nn3)CC2)n1 | 18.6* | TTR inh HuH7=-4.3;TTR up confirm=0.8
Cc1cccc(C)c1OCC(=O)Nc1ccc(S(=O)(=O)Nc2ccccn2)cc1 | 17.4* | TTR inh HuH7=-4.3;TTR up confirm=0.2
COc1ccc(CCNC(=O)c2cnn(-c3ccccc3)c2N)cc1OC | 0.5
Nc1nnc(CCS(=O)(=O)c2cc(Cl)ccc2Cl)s1 | 23.5* | TTR inh HuH7=-8.4;TTR up confirm=-0.6
COc1ccc(/C=C/C(=O)NCc2ccc3c(c2)OCO3)cc1OC | 0.5
